# Experimental data taken from PubChem BioAssay AID1159580 (chemical genetic matrix, 2015).
# In all, about 5,500 compounds went through this assay and about 2,000 (36%) were called active. Another 18% or so got no clear call; they are omitted. The list shows a part of the results. Values without a mark were called inactive. Rule as the data show it: active = normalized growth mostly below about 0.91 (no sharp cut-off); inconclusive = no clear call, values can overlap the other calls; inactive = mostly above about 0.92.
# Test: chemical genetic growth profiling, strain panel (AID 1159580);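 also: tested at 20 µM; growth read once vehicle control cultures reached saturation at 30 °C; 1 = growth at the plate median or of vehicle wells; lower values mean less growth of the strain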
# Settings: S. cerevisiae deletion strains, growth OD
smiles,measurement,setting,value
CC1=C(/C=C/C(C)=C/C=C/C(C)=C/C=C/C=C(C)/C=C/C=C(C)/C=C/C2=C(C)C(=O)C(O)CC2(C)C)C(C)(C)CC(O)C1=O (stereo not drawn),normalized growth,"locus YAL021C, strain ccr4, stronger effect = lower value",1.04
same,normalized growth,"locus YAL026C, strain drs2, stronger effect = lower value",1.07
same,normalized growth,"locus YAL030W, strain snc1, stronger effect = lower value",1.03
same,normalized growth,"locus YBL061C, strain skt5, stronger effect = lower value",1.03
same,normalized growth,"locus YBR009C, strain hhf1, stronger effect = lower value",1.05
same,normalized growth,"locus YBR021W, strain FUR4, stronger effect = lower value",0.962
same,normalized growth,"locus YBR023C, strain chs3, stronger effect = lower value",1.03
same,normalized growth,"locus YBR171W, strain sec66, stronger effect = lower value",1.11 [resistant] (active)
same,normalized growth,"locus YBR229C, strain ROT2, stronger effect = lower value",0.942
same,normalized growth,"locus YBR231C, strain swc5, stronger effect = lower value",1.05
same,normalized growth,"locus YBR279W, strain paf1, stronger effect = lower value",1.02
same,normalized growth,"locus YCL011C, strain gbp2, stronger effect = lower value",1.04
same,normalized growth,"locus YCL016C, strain dcc1, stronger effect = lower value",1.02
same,normalized growth,"locus YCL029C, strain bik1, stronger effect = lower value",0.973
same,normalized growth,"locus YCL061C, strain MRC1, stronger effect = lower value",1.07
same,normalized growth,"locus YCL069W, strain vba3, stronger effect = lower value",1.05
same,normalized growth,"locus YCR088W, strain abp1, stronger effect = lower value",1.06
same,normalized growth,"locus YDL005C, strain med2, stronger effect = lower value",1.05
same,normalized growth,"locus YDL035C, strain GPR1, stronger effect = lower value",0.939
same,normalized growth,"locus YDL040C, strain nat1, stronger effect = lower value",1.01
same,normalized growth,"locus YDL074C, strain BRE1, stronger effect = lower value",0.981
same,normalized growth,"locus YDL101C, strain DUN1, stronger effect = lower value",0.986
same,normalized growth,"locus YDL185W, strain tfp1, stronger effect = lower value",0.964
same,normalized growth,"locus YDL192W, strain arf1, stronger effect = lower value",0.988
same,normalized growth,"locus YDR001C, strain nth1, stronger effect = lower value",1.07
same,normalized growth,"locus YDR069C, strain doa4, stronger effect = lower value",1.04
same,normalized growth,"locus YDR101C, strain arx1, stronger effect = lower value",0.985
same,normalized growth,"locus YDR137W, strain rgp1, stronger effect = lower value",1.02
same,normalized growth,"locus YDR159W, strain sac3, stronger effect = lower value",1.04
same,normalized growth,"locus YDR162C, strain NBP2, stronger effect = lower value",0.947
same,normalized growth,"locus YDR195W, strain ref2",1.12
same,normalized growth,"locus YDR297W, strain sur2, stronger effect = lower value",1.03
same,normalized growth,"locus YDR318W, strain mcm21, stronger effect = lower value",0.983
same,normalized growth,"locus YDR334W, strain swr1, stronger effect = lower value",1.07
same,normalized growth,"locus YDR335W, strain msn5, stronger effect = lower value",1.05
same,normalized growth,"locus YDR388W, stronger effect = lower value",0.992
same,normalized growth,"locus YDR392W, strain spt3, stronger effect = lower value",1.04
same,normalized growth,"locus YDR502C, strain sam2, stronger effect = lower value",0.993
same,normalized growth,"locus YEL003W, strain gim4, stronger effect = lower value",1.04
same,normalized growth,"locus YEL037C, strain rad23, stronger effect = lower value",1.05
same,normalized growth,"locus YEL061C, strain CIN8 (second series), stronger effect = lower value",1.05
same,normalized growth,"locus YEL061C, strain CIN8, stronger effect = lower value",0.981
same,normalized growth,"locus YER015W, strain faa2, stronger effect = lower value",1.04
same,normalized growth,"locus YER016W, strain bim1, stronger effect = lower value",1.03
same,normalized growth,"locus YER110C, stronger effect = lower value",0.992
same,normalized growth,"locus YER111C, strain swi4, stronger effect = lower value",1.07
same,normalized growth,"locus YER155C, strain BEM2 (second series), stronger effect = lower value",1.09
same,normalized growth,"locus YER155C, strain BEM2, stronger effect = lower value",0.998
same,normalized growth,"locus YER167W, strain BCK2, stronger effect = lower value",0.984
same,normalized growth,"locus YFR010W, strain ubp6, stronger effect = lower value",1.08
same,normalized growth,"locus YGL078C, strain dbp3, stronger effect = lower value",0.99
same,normalized growth,"locus YGL086W, strain mad1, stronger effect = lower value",0.997
same,normalized growth,"locus YGL167C, strain pmr1, stronger effect = lower value",1.04
same,normalized growth,"locus YGL173C, strain kem1, stronger effect = lower value",1.03
same,normalized growth,"locus YGL227W, strain vid30, stronger effect = lower value",1.08
same,normalized growth,"locus YGL240W, strain doc1, stronger effect = lower value",1.03
same,normalized growth,"locus YGL248W, strain PDE1, stronger effect = lower value",0.987
same,normalized growth,"locus YGL253W, strain hxk2, stronger effect = lower value",1.05
same,normalized growth,"locus YGR135W, strain pre9, stronger effect = lower value",0.992
same,normalized growth,"locus YGR229C, strain SMI1, stronger effect = lower value",0.982
same,normalized growth,"locus YGR252W, strain gcn5, stronger effect = lower value",0.944
same,normalized growth,"locus YHR013C, strain ard1, stronger effect = lower value",1.02
same,normalized growth,"locus YHR027C, strain rpn1, stronger effect = lower value",1.03
same,normalized growth,"locus YHR030C, strain SLT2, stronger effect = lower value",0.984
same,normalized growth,"locus YHR079C, strain IRE1 (second series), stronger effect = lower value",0.996
same,normalized growth,"locus YHR094C, strain hxt1, stronger effect = lower value",0.988
same,normalized growth,"locus YHR129C, strain ARP1, stronger effect = lower value",0.996
same,normalized growth,"locus YHR142W, strain chs7, stronger effect = lower value",1.07
same,normalized growth,"locus YHR200W, strain rpn10, stronger effect = lower value",0.988
same,normalized growth,"locus YIL066C, strain RNR3, stronger effect = lower value",0.907
same,normalized growth,"locus YIL073C, strain SPO22, stronger effect = lower value",1.02
same,normalized growth,"locus YIL125W, strain kgd1, stronger effect = lower value",0.99
same,normalized growth,"locus YIR030C, strain dcg1, stronger effect = lower value",1.01
same,normalized growth,"locus YJL092W, strain hpr5, stronger effect = lower value",1.07
same,normalized growth,"locus YJL095W, strain BCK1 (second series), stronger effect = lower value",1.03
same,normalized growth,"locus YJL095W, strain BCK1, stronger effect = lower value",1.06
same,normalized growth,"locus YJL115W, strain asf1, stronger effect = lower value",1.08
same,normalized growth,"locus YJL129C, strain trk1, stronger effect = lower value",1.07
same,normalized growth,"locus YJL134W, strain LCB3, stronger effect = lower value",0.98
same,normalized growth,"locus YJL154C, strain vps35, stronger effect = lower value",1.05
same,normalized growth,"locus YJL164C, strain tpk1, stronger effect = lower value",1.02
same,normalized growth,"locus YJL166W, strain qcr8, stronger effect = lower value",1.02
same,normalized growth,"locus YJL168C, strain set2, stronger effect = lower value",0.989
same,normalized growth,"locus YJL187C, strain SWE1 (second series), stronger effect = lower value",1.01
same,normalized growth,"locus YJL187C, strain SWE1, stronger effect = lower value",1.02
same,normalized growth,"locus YJR043C, strain POL32, stronger effect = lower value",0.929
same,normalized growth,"locus YKL009W, strain mrt4, stronger effect = lower value",0.994
same,normalized growth,"locus YKL068W, stronger effect = lower value",0.981
same,normalized growth,"locus YKL085W, strain MDH1 (second series), stronger effect = lower value",0.996
same,normalized growth,"locus YKL085W, strain MDH1, stronger effect = lower value",0.996
same,normalized growth,"locus YKL160W, strain elf1, stronger effect = lower value",1.02
same,normalized growth,"locus YKR001C, strain vps1, stronger effect = lower value",0.992
same,normalized growth,"locus YKR026C, strain gcn3, stronger effect = lower value",1.08 [resistant] (active)
same,normalized growth,"locus YKR091W, strain srl3, stronger effect = lower value",1.03
same,normalized growth,"locus YLL001W, strain dnm1, stronger effect = lower value",1.05
same,normalized growth,"locus YLL026W, stronger effect = lower value",1.02
same,normalized growth,"locus YLL041C, strain sdh2, stronger effect = lower value",1.03
same,normalized growth,"locus YLR027C, strain aat2, stronger effect = lower value",1.03
same,normalized growth,"locus YLR039C, strain RIC1, stronger effect = lower value",0.981
same,normalized growth,"locus YLR058C, strain SHM2, stronger effect = lower value",0.971
same,normalized growth,"locus YLR102C, strain apc9, stronger effect = lower value",0.993
same,normalized growth,"locus YLR221C, strain rsa3, stronger effect = lower value",1.03
same,normalized growth,"locus YLR258W, strain gsy2, stronger effect = lower value",1.03
same,normalized growth,"locus YLR262C, strain YPT6 (second series), stronger effect = lower value",0.986
same,normalized growth,"locus YLR262C, strain YPT6, stronger effect = lower value",1.01
same,normalized growth,"locus YLR268W, strain sec22, stronger effect = lower value",0.999
same,normalized growth,"locus YLR320W, strain mms22, stronger effect = lower value",1.04
same,normalized growth,"locus YLR330W, strain CHS5, stronger effect = lower value",0.99
same,normalized growth,"locus YLR342W, strain FKS1 (second series), stronger effect = lower value",0.918
same,normalized growth,"locus YLR342W, strain FKS1, stronger effect = lower value",1.04
same,normalized growth,"locus YLR357W, strain rsc2, stronger effect = lower value",1.12
same,normalized growth,"locus YLR370C, strain arc18, stronger effect = lower value",1.06
same,normalized growth,"locus YLR371W, strain rom2, stronger effect = lower value",0.981
same,normalized growth,"locus YLR384C, strain iki3, stronger effect = lower value",1.03
same,normalized growth,"locus YLR418C, strain cdc73, stronger effect = lower value",0.997
same,normalized growth,"locus YML016C, strain PPZ1, stronger effect = lower value",0.973
same,normalized growth,"locus YML032C, strain rad52, stronger effect = lower value",0.983
same,normalized growth,"locus YML120C, strain ndi1, stronger effect = lower value",1.03
same,normalized growth,"locus YML124C, strain tub3, stronger effect = lower value",0.991
same,normalized growth,"locus YMR058W, strain fet3, stronger effect = lower value",1.08
same,normalized growth,"locus YMR078C, strain ctf18, stronger effect = lower value",0.979
same,normalized growth,"locus YMR125W, strain sto1, stronger effect = lower value",1.09
same,normalized growth,"locus YMR129W, stronger effect = lower value",1.05
same,normalized growth,"locus YMR205C, strain PFK2, stronger effect = lower value",1.05
same,normalized growth,"locus YMR223W, strain ubp8, stronger effect = lower value",0.997
same,normalized growth,"locus YMR231W, strain pep5, stronger effect = lower value",1.05
same,normalized growth,"locus YMR263W, strain SAP30, stronger effect = lower value",1
same,normalized growth,"locus YMR307W, strain GAS1, stronger effect = lower value",0.965
same,normalized growth,"locus YNL067W, strain RPL9B, stronger effect = lower value",1.06
same,normalized growth,"locus YNL071W, strain lat1, stronger effect = lower value",1.02
same,normalized growth,"locus YNL153C, strain GIM3, stronger effect = lower value",1.02
same,normalized growth,"locus YNL209W, strain ssb2, stronger effect = lower value",1.03
same,normalized growth,"locus YNL233W, strain BNI4, stronger effect = lower value",1.05
same,normalized growth,"locus YNL248C, strain rpa49, stronger effect = lower value",1.07
same,normalized growth,"locus YNL250W, strain rad50, stronger effect = lower value",0.972
same,normalized growth,"locus YNL271C, strain bni1, stronger effect = lower value",0.988
same,normalized growth,"locus YNL298W, strain CLA4, stronger effect = lower value",0.98
same,normalized growth,"locus YNL307C, strain MCK1, stronger effect = lower value",0.988
same,normalized growth,"locus YNL322C, strain KRE1 (second series), stronger effect = lower value",1.04
same,normalized growth,"locus YNR049C, strain mso1, stronger effect = lower value",1.06
same,normalized growth,"locus YNR052C, strain pop2, stronger effect = lower value",0.998
same,normalized growth,"locus YOL012C, strain htz1",1.22
same,normalized growth,"locus YOL147C, strain pex11, stronger effect = lower value",0.995
same,normalized growth,"locus YOR001W, strain rrp6, stronger effect = lower value",1.03
same,normalized growth,"locus YOR061W, strain CKA2, stronger effect = lower value",0.953
same,normalized growth,"locus YOR069W, strain VPS5, stronger effect = lower value",0.985
same,normalized growth,"locus YOR070C, strain gyp1, stronger effect = lower value",1.02
same,normalized growth,"locus YOR080W, strain dia2, stronger effect = lower value",1.04
same,normalized growth,"locus YOR083W, strain WHI5, stronger effect = lower value",1.01
same,normalized growth,"locus YOR106W, strain vam3, stronger effect = lower value",1.02
same,normalized growth,"locus YOR136W, strain idh2, stronger effect = lower value",1
same,normalized growth,"locus YOR144C, strain elg1, stronger effect = lower value",0.999
same,normalized growth,"locus YOR184W, strain ser1, stronger effect = lower value",0.985
same,normalized growth,"locus YOR265W, strain rbl2, stronger effect = lower value",1.03
same,normalized growth,"locus YOR270C, strain vph1, stronger effect = lower value",1.16
same,normalized growth,"locus YOR290C, strain snf2, stronger effect = lower value",1.04
same,normalized growth,"locus YOR316C, strain cot1, stronger effect = lower value",0.994
same,normalized growth,"locus YPL051W, strain arl3, stronger effect = lower value",1
same,normalized growth,"locus YPL055C, strain LGE1, stronger effect = lower value",0.959
same,normalized growth,"locus YPL078C, strain atp4, stronger effect = lower value",1.05
same,normalized growth,"locus YPL106C, strain sse1, stronger effect = lower value",1.06
same,normalized growth,"locus YPL240C, strain hsp82, stronger effect = lower value",1.02
same,normalized growth,"locus YPL241C, strain CIN2, stronger effect = lower value",0.984
same,normalized growth,"locus YPR119W, strain clb2, stronger effect = lower value",0.988
same,normalized growth,"locus YPR141C, strain kar3, stronger effect = lower value",0.989
same,normalized growth,"locus YPR163C, strain tif3, stronger effect = lower value",0.977
same,normalized growth,"locus YPR167C, strain met16, stronger effect = lower value",0.992
same,normalized growth,"strain wtn01, stronger effect = lower value",0.976
